Source: PubChem BioAssay
CR mimetic SO: reduction of superoxide in aged yeast, primary screen, HTS; S. cerevisiae aged cells, superoxide DHE fluorescence; active compounds read low; superoxide response (% of plate mean), % at 10 µM; 0.18% of 330,000 active;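 active = superoxide response under a set limit, about three screen SD below normal, cut at about 65% in these data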;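 also: yeast aged for seven days with compound at 30 °C before DHE staining; 100% = average MFI of all compound-treated wells on the plate with controls excluded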
Platelet DG rel: inhibitors of platelet dense granule secretion, primary screen, cell-based, MLPCN, human platelets. human platelet-rich plasma, SFLLRN dense granule ATP release, luminescence. inhibition, %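 (compounds screened at 7.5 µM in platelet-rich plasma)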. 0.22% of 300,000 active. AID 1663, 2009;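 active = mean replicate score, as percent of positive control, at or above 50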
VLA-4 inh: inhibition in human VLA-4 binding assay, primary screen, VLA-4 allosteric modulator project, MLPCN library, flow cytometry, VLA-4 expressing cells | ligand binding flow cytometry | inhibition, % (about 7 µM as worked out from the volumes in the protocol) | 0.2% of 330,000 active | AID 2557, 2010; in the data active = inhibition above about 50%
SKN-1 block: suppressors of acrylamide-induced Pgst-4::GFP reporter in worms, primary screen, SKN-1 inhibitor project, whole organism, uHTS, GFP/RFP fluorescence ratio, strain VP596 | 0.49% of 360,000 active | C. elegans VP596 Pgst-4::GFP/RFP ratio, 24 h | inhibition, % at 21.8 µM;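 active = interference check ratio from 0.5 to 1.5 plus GFP to RFP signal ratio inhibition reaching or exceeding a fixed threshold, cut at about 30% in these data, passing the limit was not always enough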
ABCB6 inh 2: ABCB6 transporter inhibitors, primary screen, K562-ABCB6 cells, flow cytometry, MLPCN library | K562-ABCB6 porphyrin accumulation, 1 h; active compounds read low | 0.19% of 360,000 active | AID 602162, 2011 | ATP-binding cassette sub-family B member 6 (Homo sapiens), Q9NP58 | fluorescence ratio to DMSO, % at 10 µM;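 active = fluorescence ratio to DMSO below 75%, the collection mean minus 3 SD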;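 also: signal is porphyrin accumulated inside mitochondria; 100% equals median channel fluorescence of DMSO control wells; lower ratio means ABCB6 inhibition with less porphyrin fluorescence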
* hit, by the source's call. In the library only some 1.2% were active in any assay of this set; here they are far more common.

`CCC(c1nnnn1CCOC)N1CCN(Cc2ccccc2)CC1` (stereo unspecified) gave CR mimetic SO 107.9, Platelet DG rel -7.3, VLA-4 inh 0.0, SKN-1 block 36.1* and ABCB6 inh 2 100.0.
COC(=O)c1cc(-c2ccc(Br)cc2)n[nH]1 was read as CR mimetic SO 104.2, Platelet DG rel -31.8, VLA-4 inh 18.6, SKN-1 block 35.6* and ABCB6 inh 2 102.0.
CC(OC(=O)c1ccc(S(C)(=O)=O)c([N+](=O)[O-])c1)C(=O)NC1C2CC3CC(C2)CC1C3 (stereo unspecified) was read as SKN-1 block -14.0 and ABCB6 inh 2 96.0.
Screening NCCNC(=O)Cc1cccc(NC(=O)Cc2ccc(Nc3ncnc4c3ncn4[C@@H]3O[C@H](CO)[C@@H](O)[C@H]3O)cc2)c1 returned CR mimetic SO 87.4, Platelet DG rel 30.7, VLA-4 inh 5.5, SKN-1 block -6.0 and ABCB6 inh 2 104.0.
`O=C(c1ccccc1)c1ccc(C(=O)N2CCN(c3ccccc3O)CC2)cc1` gave SKN-1 block 14.8 and ABCB6 inh 2 100.0.
c1ccc(Cn2c[n+](Cc3ccccc3)c3ccccc32)cc1 was read as CR mimetic SO 96.9, Platelet DG rel -4.8, VLA-4 inh -8.1, SKN-1 block 35.4* and ABCB6 inh 2 97.0.
`CCn1nnc2sc3c(c2c1=O)CCC(C)C3` (stereo unspecified) gave CR mimetic SO 102.9, Platelet DG rel -1.8, VLA-4 inh 11.5, SKN-1 block 36.1* and ABCB6 inh 2 88.0.
For O=C(Nc1nc(-c2ccc(Cl)s2)cs1)c1ccco1 the results were CR mimetic SO 112.6, Platelet DG rel 1.9, VLA-4 inh -18.0, SKN-1 block 85.2* and ABCB6 inh 2 96.0.
`CCc1ccc(-c2nc(-c3ccncc3)no2)cc1` gave CR mimetic SO 97.5, VLA-4 inh 18.5, SKN-1 block 47.9* and ABCB6 inh 2 108.0.
CC(C)C[C@@H](CN1CCC[C@@H]1CN1C(=S)NC[C@@H]1Cc1ccc(O)cc1)N1C[C@H](Cc2ccc(O)cc2)N(CC2CCCCCC2)C1=S was read as SKN-1 block -4.6 and ABCB6 inh 2 96.0.
Cn1cccc1/C=C1\SC(=S)N(NC(=O)c2ccccc2)C1=O was read as CR mimetic SO 97.8, VLA-4 inh 17.6, SKN-1 block 38.5* and ABCB6 inh 2 102.0.
For COC(=O)CCCC1=CC2=CC(=O)C(C)(OC(=O)CCc3ccccc3)C(=O)C2=CO1 (stereo unspecified) the results were CR mimetic SO 101.0, Platelet DG rel -3.3, VLA-4 inh -3.2, SKN-1 block 33.1* and ABCB6 inh 2 102.0.
`N=c1n(Cc2ccc(Cl)cc2)c2ccccc2n1CC(O)COc1ccccc1` (stereo unspecified) gave CR mimetic SO 106.7, Platelet DG rel 6.0, VLA-4 inh 9.1, SKN-1 block -3.9 and ABCB6 inh 2 98.0.
O=[N+]([O-])c1ccc2cn(-c3ccccc3)nc2c1 was read as CR mimetic SO 95.5, Platelet DG rel 1.3, VLA-4 inh -10.3, SKN-1 block 56.8* and ABCB6 inh 2 95.0.
Screening COCCNC(=O)C(c1ccc(C)o1)N(Cc1ccc(F)cc1)C(=O)Cn1nnc2ccccc21 (stereo unspecified) returned CR mimetic SO 83.0, Platelet DG rel -0.2, VLA-4 inh -8.8, SKN-1 block 6.9 and ABCB6 inh 2 105.0.
`CC(=O)N1CCN(c2ccc(NCc3ccccc3)cc2)CC1` gave CR mimetic SO 89.0, Platelet DG rel 1.2, VLA-4 inh 6.4, SKN-1 block 38.4* and ABCB6 inh 2 101.0.
For COc1ccc(NC(=O)c2ccc3c(c2)OCO3)cc1Cl the results were CR mimetic SO 85.5, Platelet DG rel 26.5, VLA-4 inh 7.8, SKN-1 block 40.5* and ABCB6 inh 2 111.0.
For Cc1ccc(-c2nn(-c3ccccc3)cc2CSC(=N)N)cc1 the results were CR mimetic SO 110.6, Platelet DG rel -1.4, VLA-4 inh 20.6, SKN-1 block 42.8* and ABCB6 inh 2 94.0.
Screening CC(C)(C)Nc1nc(Nc2ccc([N+](=O)[O-])cc2)nc(NC(C)(C)C)n1 returned CR mimetic SO 97.5, Platelet DG rel 0.2, VLA-4 inh 8.8, SKN-1 block 9.4 and ABCB6 inh 2 100.0.
Screening Cc1cccc(C(=O)O/N=C(\N)c2ccccn2)c1 returned CR mimetic SO 102.0, Platelet DG rel 25.7, VLA-4 inh 16.2, SKN-1 block 36.8* and ABCB6 inh 2 97.0.
CSc1nc(NCc2ccco2)c2c3c(sc2n1)CN(C)CC3 was read as CR mimetic SO 106.7, Platelet DG rel 1.0 and VLA-4 inh -10.8.
`Cc1ccc(-c2c(C#N)c(N)n(-c3ccccc3)c(=O)c2C#N)cc1` gave CR mimetic SO 82.6, Platelet DG rel 53.5*, VLA-4 inh 14.8, SKN-1 block 2.6 and ABCB6 inh 2 98.0.
`CCCNC(=O)C1(C)CCCN(Cc2c3ccccc3nn2C)C1` (stereo unspecified) gave SKN-1 block 0.1 and ABCB6 inh 2 100.0.
Screening c1ccc(C2=NCCCO2)cc1 returned SKN-1 block 0.5 and ABCB6 inh 2 104.0.
For O=C(Nc1ccc2nc(-c3ccccc3)[nH]c2c1)c1cccs1 the results were CR mimetic SO 92.3, Platelet DG rel -12.3, VLA-4 inh -11.5, SKN-1 block 39.5* and ABCB6 inh 2 100.0.
Screening CC(=O)c1cc2cccc(OC3(C)CCN(Cc4ccc(-c5ccccn5)cc4)C3)c2o1 (stereo unspecified) returned SKN-1 block -18.2 and ABCB6 inh 2 92.0.
`CCNc1nc(NC#N)nc(SCC(=O)OCC)n1` gave CR mimetic SO 96.8, Platelet DG rel 54.9*, VLA-4 inh 14.2, SKN-1 block 5.9 and ABCB6 inh 2 104.0.
Screening Cc1ccc(Nc2nc(N)nc(CN3CCN(c4ccccc4)CC3)n2)cc1Cl returned CR mimetic SO 103.8, Platelet DG rel 2.1, VLA-4 inh 3.3, SKN-1 block 33.0 and ABCB6 inh 2 88.0.
NC(=O)c1ccccc1N/C=C/C(=O)c1ccco1 was read as CR mimetic SO 98.8, Platelet DG rel 6.8, VLA-4 inh 19.4, SKN-1 block -3.6 and ABCB6 inh 2 101.0.
`O=C1NC[C@H](CC2CCCCC2)N(CCC23CC4CC(CC(C4)C2)C3)C1=O` gave SKN-1 block -6.4 and ABCB6 inh 2 94.0.
Screening COc1cc(NC(=O)CCS(=O)(=O)c2ccc3nc(C)sc3c2)cc(OC)c1OC returned CR mimetic SO 100.7, Platelet DG rel -2.6, VLA-4 inh -0.3, SKN-1 block -5.6 and ABCB6 inh 2 86.0.
CCOC(=O)c1cc(OCC)c2c(ccc3cc(OC)ccc32)n1 was read as SKN-1 block 4.8 and ABCB6 inh 2 97.0.
Screening CCCC(=O)Nc1nc(-c2ccc(Cl)s2)cs1 returned CR mimetic SO 124.4, Platelet DG rel -0.8, VLA-4 inh 17.1, SKN-1 block 22.3 and ABCB6 inh 2 97.0.
